PBM binding z-score data for 40 sequences are collected here from the supplement of paper PMC6555819.

This assay deals with VDR:RXRa (NR concentration 270 nM, RXRa partner concentration 90 nM). Description: PBM binding z-score (relative to random genomic background probes); higher = stronger binding; sequences stand for … in GC…GCGATTGACAGCGTAGAATGAAGG
Here is the method: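 Protein-binding microarray (Agilent 4x180K custom design, double-stranded 60-nt probes: 5' GC cap, 34-nt variable region, 24-nt constant primer region; full probe sequence given). Purified or IVT nuclear receptor:RXRα heterodimers (3:1 NR:RXRα, mostly 270:90 nM) or homodimers were incubated for 1 h in PBS with 2% milk and no ligand, then detected with Alexa488 antibodies. Fluorescence from o1-orientation probes (~5 replicates averaged) was converted to z-scores against 500 random hg19 background probes. Variable regions are seed direct-repeat (DR0–DR5) sites, all their single-nucleotide variants and half-site ablations.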
Turning to CCGACTGGGGCATATGGTTACCATAAGCCAGCCC, the PBM binding z-score was -0.695.
The same measure for CGTCCAAGGTCATAGGAGGTCAGTGTAGACAGAT: 6.49.
CCAACTGGGCCACGAAAGGTCATTGATTCAGTGA returned a PBM binding z-score of 4.26.
CCTCGGAGGACAGAAGGTCTGAGCTGTCCGCTTT returned a PBM binding z-score of -0.624.
The figure for CCTACTGGGCCACGAGAGGTCATTGATTCAGTGA is 4.45; for TCTGCTAGGTCAGTTGTTCAGCTAACGAGCTGCC it is -0.272; for CCTTCTGGGCCACGAAAGGTCATTGATTCAGTGA it is 4.28.
As for CAAACTAGGTAACGAAAGGTCAAAGTCGAATGAC, the PBM binding z-score is 4.87.
The same measure for CCTATCAGTTGACCATAAGGGCAACCGAAGCTCG: 0.912; for AGTCAAAGTTCGGGACGAGGTAACGTAAAGCACG: 0.784.
The figure for AGATGTAGGTTACATCCGGGTCATTCAGGCTATG is 4; for TCGAGTAGGTTAGTCGCGGCATTCAGCCAACATA it is -0.415; for GGAACGAGGGCATTCGAGTGGATAGCATGGCGAT it is 1.32.
The figure for TCGAGTAGGTTACCAATTGGGCATTCAGCTTTCT is -0.197.
Take ATCTCTAGGTAACCAAGTTCAGTGAGTGCCGAAC: the PBM binding z-score was 4.27.
The figure for CCGAGTGGGGCAAGGTTACCATAACGCACAGCCA is 0.482; for CAAACTAGGTCCAAGGTCAAAGTCGAGCCAACCA it is 4.04; for GCCAGCAGGCCATTTGGGTCACTCAATGACGGGC it is 0.978.
The figure for CAGCCTAGGTCACGGCCAGTATAGGAGGAACGTT is 2.68; for TTACCAAGGTGAAAGGTGGTTGATGCACGCCTTG it is 0.184.
The figure for ATCCCTAGGTAACAAGTTCAGTGAAAGAGAGGAC is 1.91; for AGAATTAGGTTATTAAGATCAGGGAATTGCGGTC it is 0.835; for CCTACTGGGCCAAGGTCAGTGATCAGTCAAAGCA it is 0.692.
CAAACTAGGTCACAGAGGTCAAAGTCCGTGCGTA displayed a PBM binding z-score of 8.16.
The same measure for ACTCGGAGGACAAAGGTCAGAGCCACGCCAGTGA: 3.43.
The same measure for TTACCAAGGTGAAAGGTCGTTAATGCACGCCTTG: 2.95.
With CGTCAATGTTCAAGGTAACGTAACAGAAAGCAGC, the PBM binding z-score was determined as 0.0627.
Sequence TCTAGCAGACCAGAGGGTCACTCAAGAGGTACGG gave a PBM binding z-score of 1.08.
Sequence AATACAGGGTCACTATGCCAGAGTAGGTACGAAT registered a PBM binding z-score of 3.91.
The figure for GGAACGAGGGCAAAGCTGATAGCATCTGTCGACG is 0.367.
The figure for GCGACTGGGGCATCAGCAGGTTATCATAACTTAA is -0.0496; for CTCGAAAGGTCGGTGGAGGTGAGTATACGGATAA it is 1.79.
CCTTACGGGTCACTCCCGGTTATAGCATCGGAGT showed a PBM binding z-score of 3.03.
The same measure for CTCGAAAGGTCGTGCTCAGGCGAGTATACCAAAC: 2.96; for TCTGCTAGGTCAGTTGGTCATCTAACGAGCTGCC: 0.463.
The same measure for TCATATAGGTAAATGCTAGGTCAAAGTCCGATCT: 2.15; for ACTATTAGTTGACTTACGGCAACCGATACGACGC: 0.0942; for CGAACGAGAGCATGAGTTGATAGCAAATGCCGAT: -0.244.
The figure for CGAAATAGGTCATCCAGGACAGTGAATACATTGA is 5.63; for AGTCAAAGTTCAGGACGAGGTAACGAAAAGCACG it is 2.95.
